Experimental data: the supplement of paper PMC13380429
Structures can show the parent of a compound that is named as a salt.

Tested on: Vero E6 infected with SARS-CoV-2
Assay: inhibition of SARS-CoV-2 cytopathic effect; higher = more antiviral protection, active = above 15
Conditions: 48 h

Measured: inhibition of SARS-CoV-2 cytopathic effect

CCn1c2ccccc2c2cc(Nc3ccnc(NCCCN4CCOCC4)n3)ccc21
active: 10000 nM 69.3%
inactive: 1 nM -2.13% | 8.33 nM -1.13% | 100 nM 0.05% | 833.33 nM -0.2%

CN1CCN(c2ccc(Nc3ncc4cc(C#N)c(=O)n(C5CCCC5)c4n3)cc2)CC1
inactive: 1 nM 1.39% | 8.33 nM 1.36% | 100 nM -0.35% | 833.33 nM -6.03% | 10000 nM -6.23%

NC(=O)N1CCC(CC(=O)N2CCC([C@H]3c4ncc(Br)cc4CCc4cc(Cl)cc(Br)c43)CC2)CC1 [lonafarnib]
inactive: 1 nM -0.44% | 8.33 nM 0.33% | 100 nM 1.55% | 833.33 nM 11.2% | 10000 nM 12.3%

NS(=O)(=O)c1cc(C(=O)O)c(NCc2ccco2)cc1Cl [furosemide]
inactive: 1 nM -1.05% | 8.33 nM 1.27% | 100 nM -1.4% | 833.33 nM 0.41% | 10000 nM 2.18%

c1ccc([C@H]2CNCc3ccccc32)cc1 [4-phenyl-1,2,3,4-tetrahydroisoquinoline]
inactive: 1 nM -0.57% | 8.33 nM 5.18% | 100 nM 3.96% | 833.33 nM 8.92% | 10000 nM 3%

Cn1cc(C2=C(c3cn(C4CCN(Cc5ccccn5)CC4)c4ccccc34)C(=O)NC2=O)c2ccccc21 [enzastaurin]
inactive: 1 nM 0.18% | 8.33 nM 1.89% | 100 nM 1.4% | 833.33 nM 1.31% | 10000 nM 3.94%

CCCC(=O)Nc1ccc(OCC(O)CNC(C)C)c(C(C)=O)c1 (stereo not given) [acebutolol]
inactive: 1 nM 4.4% | 8.33 nM 2.88% | 100 nM 3.43% | 833.33 nM -2.09% | 10000 nM 3.92%

CCCCCCCCc1ccc(CCC(N)(CO)CO)cc1 [fingolimod]
active: 10000 nM 15.2%
inactive: 1 nM 0% | 8.33 nM 2.1% | 100 nM -0.53% | 833.33 nM -4%

CN(C)C(=O)COC(=O)Cc1ccc(OC(=O)c2ccc(NC(=N)N)cc2)cc1 [Camostat mesylate]
inactive: 1 nM 0.94% | 8.33 nM -0.39% | 100 nM -0.94% | 833.33 nM 1.08% | 10000 nM -0.11%

CCNC(=O)C#Cc1ccc2c(C(=Nc3ccc(CN(C)C)cc3)c3ccccc3)c(O)[nH]c2c1
inactive: 1 nM 0.51% | 8.33 nM -0.81% | 100 nM -4.45% | 833.33 nM -15.2% | 10000 nM -20.6%

CC(C)CCNC(=O)[C@H](CC(C)C)NC(=O)[C@H]1O[C@@H]1C(=O)O [loxistatin-acid]
inactive: 1 nM -1.03% | 8.33 nM -1.05% | 100 nM -0.89% | 833.33 nM 0.62% | 10000 nM 2.74%

O=C1C[C@@H]2OCC=C3CN4CC[C@]56c7ccccc7N1[C@H]5[C@H]2[C@H]3C[C@H]46 [strychnine]
inactive: 1 nM -0.53% | 8.33 nM 0.64% | 100 nM 5.93% | 833.33 nM 3.93% | 10000 nM 1.26%

O=C(NOCC1CC1)c1ccc(F)c(F)c1Nc1ccc(I)cc1Cl
inactive: 1 nM -1.59% | 8.33 nM -0.84% | 100 nM -7.28% | 833.33 nM -6.38% | 10000 nM -13.8%

Cc1cc2c(cc1C(F)(F)F)N(C(=O)Nc1ccc(Oc3cccnc3C)nc1)CC2
inactive: 1 nM 0.45% | 8.33 nM 0.15% | 100 nM -0.25% | 833.33 nM 0.74% | 10000 nM -2.31%

O=C1OC(OC(=O)c2cccnc2Nc2cccc(C(F)(F)F)c2)c2ccccc21 (stereo not given) [talniflumate]
inactive: 1 nM 2.12% | 8.33 nM -1.23% | 100 nM -2.09% | 833.33 nM 0.94% | 10000 nM 0.53%

Cc1c(C)c2c(c(C)c1OC(=O)CCC(=O)O)CC[C@@](C)(CCC[C@H](C)CCC[C@H](C)CCCC(C)C)O2 [D-alpha-tocopheryl-succinate]
inactive: 1 nM -5.51% | 8.33 nM -5.87% | 100 nM -7.06% | 833.33 nM -5.36% | 10000 nM -2.64%

Cc1cnc(CNC(=O)c2c(=O)c3ccc(N4CCCN(C)CC4)nc3n3c2sc2ccccc23)cn1
inactive: 1 nM 0.83% | 8.33 nM -2.59% | 100 nM -1.2% | 833.33 nM 4.48% | 10000 nM 0.59%

CN[C@@H](C)C(=O)N[C@H](C(=O)N1CCC[C@H]1C(=O)N[C@H]1c2ccccc2C[C@H]1OCC#CC#CCO[C@@H]1Cc2ccccc2[C@@H]1NC(=O)[C@@H]1CCCN1C(=O)[C@@H](NC(=O)[C@H](C)NC)C1CCCCC1)C1CCCCC1
inactive: 1 nM 0.65% | 8.33 nM 4.06% | 100 nM 1.35% | 833.33 nM -6.56% | 10000 nM -3.86%

CO/N=C(\C(=O)N[C@@H]1C(=O)N2C(C(=O)OCOC(=O)C(C)(C)C)=C(C)CS[C@H]12)c1csc(N)n1 [cefetamet-pivoxil]
inactive: 1 nM -1.77% | 8.33 nM -0.88% | 100 nM -2.82% | 833.33 nM -0.78% | 10000 nM -2.04%

CCNC(=O)c1noc(-c2cc(C(C)C)c(O)cc2O)c1-c1ccc(CN2CCOCC2)cc1
inactive: 1 nM 0.97% | 8.33 nM -0.58% | 100 nM -1.84% | 833.33 nM 0.4% | 10000 nM -4.07%

Oc1ccc(Nc2nc(-c3ccc(Cl)cc3)cs2)cc1
inactive: 1 nM 0.33% | 8.33 nM 0.67% | 100 nM 2.65% | 833.33 nM 1.03% | 10000 nM 3.81%

C#C[C@]1(O)CC[C@H]2[C@@H]3CCC4=CC(=O)CC[C@@H]4[C@H]3C(=C)C[C@@]21CC [etonogestrel]
inactive: 1 nM -0.26% | 8.33 nM -1.3% | 100 nM -4.31% | 833.33 nM -3.15% | 10000 nM -3.98%

CCOc1ccc(Nc2nc(-c3c(C)nc4ccccn34)cs2)cc1
inactive: 1 nM -1.73% | 8.33 nM -0.39% | 100 nM -1.68% | 833.33 nM 2.2% | 10000 nM 1.71%

CC[C@@H](C)c1ccc(NC(=O)Cn2cnc3c2c(=O)n(C)c(=O)n3C)cc1 (racemic)
inactive: 1 nM -0.15% | 8.33 nM 0.22% | 100 nM -1.39% | 833.33 nM -1.04% | 10000 nM 3.52%

CCOC(=O)[N-]c1c[n+](N2CCOCC2)no1 [molsidomine]
inactive: 1 nM -0.39% | 8.33 nM 1.12% | 100 nM 2.15% | 833.33 nM 1.58% | 10000 nM -0.19%

CCN(CC)CCOC(=O)c1cc(Cl)c(N)cc1OC
inactive: 1 nM 3.29% | 8.33 nM 3.49% | 100 nM 1.89% | 833.33 nM -0.08% | 10000 nM -0.47%

CC[C@H]1[C@@H](O)[C@@H]2[C@H](CC[C@]3(C)[C@@H]([C@H](C)CCC(=O)O)CC[C@@H]23)[C@@]2(C)CC[C@@H](O)C[C@@H]12 [obeticholic-acid]
inactive: 1 nM 0.365% | 8.33 nM 1.41% | 100 nM 1.03% | 833.33 nM 2.73% | 10000 nM 1.65%

CSc1ccc2c(c1)[C@H](N1CCN(C)CC1)Cc1ccccc1S2 (racemic) [metitepine]
active: 10000 nM 16.2%
inactive: 1 nM 0.91% | 8.33 nM 0.58% | 100 nM -0.78% | 833.33 nM -2.3%

CCc1nc(N)nc(N)c1-c1ccc(Cl)cc1 [pyrimethamine]
inactive: 1 nM 2.57% | 8.33 nM 3.29% | 100 nM 2.35% | 833.33 nM 1.69% | 10000 nM -1.07%

Cc1nc(-c2ccc(OCC(C)C)c(C#N)c2)sc1C(=O)O [febuxostat]
inactive: 1 nM -0.9% | 8.33 nM -0.46% | 100 nM -0.43% | 833.33 nM 2.99% | 10000 nM 1.58%

COc1c(C)cnc(Cn2cnc3c(Cl)nc(N)nc32)c1C
inactive: 1 nM -0.38% | 8.33 nM 2.24% | 100 nM 0.07% | 833.33 nM 3.31% | 10000 nM 6.01%

CC(=O)N[C@@H](CCC(N)=O)C(=O)O [aceglutamide]
inactive: 1 nM 1.69% | 8.33 nM 3.16% | 100 nM 6.3% | 833.33 nM 1.78% | 10000 nM -5.34%

Nc1nc(N)c2nc(-c3ccccc3)c(N)nc2n1 [triamterene]
inactive: 1 nM 0.51% | 8.33 nM 2.72% | 100 nM 4.04% | 833.33 nM 0.17% | 10000 nM -2.92%

O=C(O[C@H]1CN2CCC1CC2)N(Cc1cc(F)c(F)c(F)c1)c1cccc(F)c1 [tarafenacin]
inactive: 1 nM 1.69% | 8.33 nM -0.35% | 100 nM 2.28% | 833.33 nM -1.46% | 10000 nM -7.54%

CC(=O)NS(=O)(=O)c1ccc(N)cc1 [sulfacetamide]
inactive: 1 nM 0.35% | 8.33 nM 2.07% | 100 nM 1.95% | 833.33 nM 2.14% | 10000 nM 0.21%

Clc1ccc(CSC(Cn2ccnc2)c2ccc(Cl)cc2Cl)cc1 (stereo not given) [sulconazole]
inactive: 1 nM -1.13% | 8.33 nM 2.09% | 100 nM 0.76% | 833.33 nM -1.38% | 10000 nM -0.46%

CC(=O)OCC(=O)[C@@]12OC(C)(C)O[C@@H]1C[C@H]1[C@@H]3C[C@H](F)C4=CC(=O)C=C[C@]4(C)[C@@]3(F)[C@@H](O)C[C@@]12C [fluocinonide]
inactive: 1 nM 0.75% | 8.33 nM -0.105% | 100 nM 0.48% | 833.33 nM 0.035% | 10000 nM -1.54%

Cn1cccc1/C=C1\C(=O)NC(=O)c2ccccc21
inactive: 1 nM 2.55% | 8.33 nM -0.08% | 100 nM -1.24% | 833.33 nM -2.42% | 10000 nM 5%
